Results filed as inconclusive are left out. Entries that show only a call come without a potency. Activity calls are given as the source filed them. Calls follow the shape of the dose curve; as a rule, active = well fitted curve in the direction sought with a large enough effect; inconclusive = small, poorly fitted or top-dose-only effect, or another doubt; inactive = no such curve, though single readings can be large; an effect the other way counts as inactive or inconclusive.
Test system: not listed separately
Experiment: qHTS to identify inhibitors of the type 1 interferon - major histocompatibility complex class I in skeletal muscle: primary screen against the NCATS Pharmaceutical Collection (AID 1347407);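 also: luminescence of HiBiT knocked into endogenous HLA-B as interferon-induced MHC class I level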
Conditions: human skeletal muscle cells, IFN-b-induced MHC-I HiBiT luminescence, 24 h; series mostly up to 45.9 µM
In short: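 Compounds […] were added to CRISPR-engineered HLA-B-HiBiT C25cl48 human myoblasts with 4.0 ng/ml IFN-beta. After 24 hrs at 37 C, cells were lysed and HiBiT luminescence measured.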
In the case of `O=C(N[C@@H]1N=C(c2ccccc2F)c2cccc3c2N(CC3)C1=O)c1cc2ccccc2[nH]1`, the Potency was “inactive”. In the case of `Cc1ccc([N+](=O)[O-])[c]2c1[O][Hg]2`, the Potency was 11.8 µM (active). For `CCOC(=O)c1ncn2c1CN(C)C(=O)c1c(I)cccc1-2`, the Potency was “inactive”. For `C[C@@H]1CN(C2CCC(C#N)(c3ccc(F)cc3)CC2)CC[C@]1(C(=O)O)c1ccccc1` (stereo not given in full), the Potency was “inactive”. For `Clc1ccc(CO/N=C(\Cn2ccnc2)c2ccc(Cl)cc2Cl)c(Cl)c1`, the Potency was “inactive”. For `O=C(CCCN1CCC(n2c(=O)[nH]c3ccccc32)CC1)c1ccc(F)cc1`, the Potency was “inactive”. In the case of `Oc1ccc([C@H]2CNCc3c2ccc(O)c3O)cc1O`, the Potency was “inactive”. In the case of `O=C(NC(=O)c1c(F)cccc1F)Nc1cc(Cl)c(OC(F)(F)C(F)C(F)(F)F)cc1Cl` (stereo not given), the Potency was “inactive”. With `CC(Cc1ccccc1)NCCCCl` (stereo not given) the Potency was “inactive”. For `C=CC[C@]1(O)CC[C@H]2[C@@H]3CCC4=CC(=O)CCC4=C3C=C[C@@]21C`, the Potency was “inactive”. For `O=C(N[C@H]1N=C(c2ccccc2F)c2cccc3c2N(CC3)C1=O)c1cc2ccccc2[nH]1`, the Potency was “inactive”. With `O=C1CN2CCOC2(c2ccccc2Cl)c2cc(Cl)ccc2N1` (stereo not given) the Potency was “inactive”. For `CN1C(=O)[C@@H](NC(=O)c2cc3ccccc3[nH]2)N=C(c2ccccc2)c2ccccc21`, the Potency was “inactive”. With `CC(C)C(Br)C(=O)NC(N)=O` (stereo not given) the Potency was “inactive”. For `Clc1ccc(C(OCCN2CCCCC2)c2ccccc2)cc1` (stereo not given), the Potency was “inactive”. For `CCC(=O)C(CCN(C)C)(c1ccccc1)c1ccccc1`, the Potency was “inactive”. In the case of `C=CCOC(Cn1ccnc1)c1ccc(Cl)cc1Cl` (stereo not given), the Potency was “inactive”. In the case of `Cc1nnc2n1-c1sc(CCc3ccc(CC(C)C)cc3)cc1C(c1ccccc1Cl)=NC2C` (stereo not given), the Potency was “inactive”. With `COc1ccc2c(C(=O)c3ccc(Cl)cc3)c(C)n(CC(=O)O)c2c1` the Potency was “inactive”. In the case of `c1ccc2nc(N3CCNCC3)ccc2c1`, the Potency was “inactive”. In the case of `CC[C@H]1C[C@H]2[C@@H]3CCC4=CC(=O)CC[C@@H]4[C@H]3CC[C@]2(C)[C@H]1O`, the Potency was “inactive”. In the case of `CN1C2CCC(C)(C)C1CC(OC(=O)C(O)(c1cccs1)c1cccs1)C2` (stereo not given), the Potency was “inactive”. For `CC(C(O)c1ccccc1)N(C)C/C=C/c1ccccc1` (stereo not given), the Potency was “inactive”.

Molecular target: Protein phosphatase 1D (Homo sapiens) (UniProt O15297)
Sequence (O15297 whole entry, looked up): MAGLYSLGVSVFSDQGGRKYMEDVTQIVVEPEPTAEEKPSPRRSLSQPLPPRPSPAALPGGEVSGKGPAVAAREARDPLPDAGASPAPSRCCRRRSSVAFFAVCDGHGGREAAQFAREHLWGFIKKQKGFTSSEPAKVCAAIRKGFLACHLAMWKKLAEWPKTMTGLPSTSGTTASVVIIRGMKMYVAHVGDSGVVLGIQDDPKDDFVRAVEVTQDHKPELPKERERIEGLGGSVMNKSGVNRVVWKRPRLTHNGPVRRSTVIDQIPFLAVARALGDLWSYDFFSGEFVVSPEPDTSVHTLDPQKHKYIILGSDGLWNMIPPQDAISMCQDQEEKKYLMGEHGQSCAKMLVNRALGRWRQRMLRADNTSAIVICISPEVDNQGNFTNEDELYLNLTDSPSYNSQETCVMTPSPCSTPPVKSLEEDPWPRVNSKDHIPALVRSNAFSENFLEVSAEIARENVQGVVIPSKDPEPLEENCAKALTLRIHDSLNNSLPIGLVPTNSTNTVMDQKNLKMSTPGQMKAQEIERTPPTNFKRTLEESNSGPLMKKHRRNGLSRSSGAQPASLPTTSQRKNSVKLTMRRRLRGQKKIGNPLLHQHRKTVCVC
Experiment: RapidFire Mass Spectrometry qHTS Assay for Modulators of WT P53-Induced Phosphatase 1 (WIP1) (AID 1347424);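 also: amount of dephosphorylated VEPPL-S-QETFS peptide product formed by WIP1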
Conditions: WIP1 dephosphorylation of phosphopeptide, RapidFire MS; series mostly up to 63 µM
In short: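 WIP1 (10 nM final) was preincubated 1 h at room temperature with compounds in Tris-HCl pH 7.5, 30 mM MgCl2, TCEP, EGTA, BSA; 2 uM VEPPL-pS-QETFS phosphopeptide was added for 5 min, quenched with formic acid, and dephosphorylated product quantified by RapidFire MS.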
With `Clc1ccc(CSC(Cn2ccnc2)c2ccc(Cl)cc2Cl)cc1` (stereo not given) the Potency was “inactive”. With `CNC(=O)Oc1cccc2ccccc12` the Potency was “inactive”. For `CC#C[C@]1(O)CC[C@H]2[C@@H]3C[C@H](C)C4=CC(=O)CC[C@]4(C)[C@H]3CC[C@@]21C`, the Potency was “inactive”. For `Cc1ccc([N+](=O)[O-])[c]2c1[O][Hg]2`, the Potency was 3.98 µM (active). With `CCOC(=O)c1ncn2c1CN(C)C(=O)c1c(I)cccc1-2` the Potency was “inactive”. In the case of `C[C@@H]1CN(C2CCC(C#N)(c3ccc(F)cc3)CC2)CC[C@]1(C(=O)O)c1ccccc1` (stereo not given in full), the Potency was “inactive”. In the case of `Clc1ccc(CO/N=C(\Cn2ccnc2)c2ccc(Cl)cc2Cl)c(Cl)c1`, the Potency was “inactive”. For `O=C(CCCN1CCC(n2c(=O)[nH]c3ccccc32)CC1)c1ccc(F)cc1`, the Potency was “inactive”. With `O=C(NC(=O)c1c(F)cccc1F)Nc1cc(Cl)c(OC(F)(F)C(F)C(F)(F)F)cc1Cl` (stereo not given) the Potency was “inactive”. For `CCOP(=S)(OCC)O/N=C(\C#N)c1ccccc1`, the Potency was “inactive”. In the case of `C[C@]12CC[C@H]3[C@@H](CCC4=CC(=O)CC[C@@H]43)[C@@H]1CC[C@@H]2O`, the Potency was “inactive”. With `CC(Cc1ccccc1)NCCCCl` (stereo not given) the Potency was “inactive”. For `C=CC[C@]1(O)CC[C@H]2[C@@H]3CCC4=CC(=O)CCC4=C3C=C[C@@]21C`, the Potency was “inactive”. For `Oc1ccc2[nH]cc(CCCCN3CC=C(c4ccccc4)CC3)c2c1`, the Potency was “inactive”. In the case of `O=C1CN2CCOC2(c2ccccc2Cl)c2cc(Cl)ccc2N1` (stereo not given), the Potency was “inactive”. In the case of `CCCCCCCCCCCC[N+](C)(C)CCOc1ccccc1`, the Potency was “inactive”. With `CC[C@]1(O)CC[C@H]2[C@@H]3CCC4=CCCC[C@@H]4[C@H]3CC[C@@]21C` the Potency was “inactive”. With `CC1N=C(N)OC1c1ccccc1` (stereo not given) the Potency was “inactive”. With `CC(C)C(Br)C(=O)NC(N)=O` (stereo not given) the Potency was “inactive”. For `C[C@]12Cc3nonc3C[C@@H]1CC[C@@H]1[C@@H]2CC[C@@]2(C)[C@H]1CC[C@]2(C)O`, the Potency was “inactive”. With `CCOC(=O)c1cncn1C(C)c1ccccc1` (stereo not given) the Potency was “inactive”. With `Clc1ccc(C(OCCN2CCCCC2)c2ccccc2)cc1` (stereo not given) the Potency was “inactive”. With `COc1ccc2c3c1O[C@H]1[C@@H](O)C=C[C@H]4[C@@H](C2)N(C)CC[C@@]341` the Potency was “inactive”. In the case of `c1ccc2c(c1)Sc1ccccc1N2CC1CN2CCC1CC2` (stereo not given), the Potency was “inactive”. In the case of `CCC(=O)C(CCN(C)C)(c1ccccc1)c1ccccc1`, the Potency was “inactive”. In the case of `C=CCOC(Cn1ccnc1)c1ccc(Cl)cc1Cl` (stereo not given), the Potency was “inactive”. For `C#C[C@]1(O)C=C[C@H]2[C@@H]3CCC4=CC(=O)CC[C@@H]4[C@H]3CC[C@@]21CC`, the Potency was “inactive”. With `CCC(=O)O[C@H]1CC[C@H]2[C@@H]3CCC4=CC(=O)CC[C@]4(C)[C@H]3CC[C@]12C` the Potency was “inactive”. In the case of `CC[C@H]1C[C@H]2[C@@H]3CCC4=CC(=O)CC[C@@H]4[C@H]3CC[C@]2(C)[C@H]1O`, the Potency was “inactive”. In the case of `CN1C2CCC(C)(C)C1CC(OC(=O)C(O)(c1cccs1)c1cccs1)C2` (stereo not given), the Potency was “inactive”. For `CC(C(O)c1ccccc1)N(C)C/C=C/c1ccccc1` (stereo not given), the Potency was “inactive”. In the case of `C[C@H](N)[C@H](O)c1ccc(O)c(O)c1`, the Potency was 2 µM (active).

Reference: PubChem BioAssay (NCATS)
Potency is read from the fitted curve at half-maximal effect.
